Reference: the supplement of paper PMC6555819

Assays:
Assay in all cases: PBM binding z-score (relative to random genomic background probes); higher = stronger binding; sequences stand for … in GC…GCGATTGACAGCGTAGAATGAAGG
[1] = test system: RARb homodimer (NR concentration 270 nM)
How it was run: (§1)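 For binding z-scores, the reference was random background probes on custom Agilent 4×180K protein-binding microarrays. These arrays were incubated 1 h with ligand-free nuclear receptor dimers in PBS pH 7.4, 2% milk, 0.02% Triton X-100, 1 mM DTT, 0.2 mg/mL BSA and 0.4 mg/ml salmon testes DNA. Fluorescence was scanned after antibody detection of each partner (one per run) and regression-normalized.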

[2] = test system: RARg:RXRa (NR concentration 270 nM, RXRa partner concentration 90 nM)
How it was run: as §1

[3] = test system: RARg homodimer (NR concentration 270 nM)
How it was run: as §1

[4] = test system: RXRa DBDmut IVT, anti-RXR (DBD mutation: RXRa K156A/R161A, NR concentration 90 nM)
How it was run: as §1

[5] = test system: RXRa homodimer (NR concentration 180 nM)
How it was run: as §1

[6] = test system: THRa:RXRa (NR concentration 90 nM, RXRa partner concentration 90 nM)
How it was run: as §1

[7] = test system: THRa homodimer (NR concentration 90 nM)
How it was run: as §1

[8] = test system: VDR homodimer (NR concentration 270 nM)
How it was run: as §1

## CCTACTGGGCCATCAGGTCAATGATATCAACGTT
[1]
  PBM binding z-score: 2.67
[2]
  PBM binding z-score: 2.1
[3]
  PBM binding z-score: 2.2
[4]
  PBM binding z-score: -0.0866
[5]
  PBM binding z-score: 1.31
[6]
  PBM binding z-score: 3.17
[7]
  PBM binding z-score: 2.24
[8]
  PBM binding z-score: 0.718

## CTACCAAGGTGAACAAGGTCGTTAATTACTATTC
[1]
  PBM binding z-score: 2.04
[2]
  PBM binding z-score: 1.86
[3]
  PBM binding z-score: 1.55
[4]
  PBM binding z-score: 1.48
[5]
  PBM binding z-score: 1.91
[6]
  PBM binding z-score: 3.19
[7]
  PBM binding z-score: 1.99
[8]
  PBM binding z-score: 2.64

## TAGCCTAGGTCAGTGGGCCAGTATAGTACGCATC
[1]
  PBM binding z-score: 2.1
[2]
  PBM binding z-score: 2.45
[3]
  PBM binding z-score: 3.58
[4]
  PBM binding z-score: -0.571
[5]
  PBM binding z-score: 1.03
[6]
  PBM binding z-score: 1.29
[7]
  PBM binding z-score: -0.197
[8]
  PBM binding z-score: -0.446

## CAAACTAGGGCAAGGTCAAAGTCGGTTTGTGCCA
[1]
  PBM binding z-score: 4.09
[2]
  PBM binding z-score: 4.67
[3]
  PBM binding z-score: 4.49
[4]
  PBM binding z-score: 2.41
[5]
  PBM binding z-score: 4.63
[6]
  PBM binding z-score: 3.75
[7]
  PBM binding z-score: 2.34
[8]
  PBM binding z-score: 3.52

## ATACCGAGGTGATCGTGAGGTCGTTGATACTAAC
[1]
  PBM binding z-score: 1.77
[2]
  PBM binding z-score: 2.74
[3]
  PBM binding z-score: 0.682
[4]
  PBM binding z-score: 0.849
[5]
  PBM binding z-score: 1.91
[6]
  PBM binding z-score: 3.52
[7]
  PBM binding z-score: 2.44
[8]
  PBM binding z-score: 2.85

## TCTTGTAGATCAGGCAGGTTAAGAAAGCCTGAGT
[1]
  PBM binding z-score: -0.0605
[2]
  PBM binding z-score: -0.161
[3]
  PBM binding z-score: -0.489
[4]
  PBM binding z-score: 0.355
[5]
  PBM binding z-score: 0.102
[6]
  PBM binding z-score: 0.149
[7]
  PBM binding z-score: -0.429
[8]
  PBM binding z-score: 0.00584

## TTACCAAGGTGAAAGGTCGTTGACGCACGCCTTG
[1]
  PBM binding z-score: 2.87
[2]
  PBM binding z-score: 4.52
[3]
  PBM binding z-score: 2.25
[4]
  PBM binding z-score: 0.212
[5]
  PBM binding z-score: 6.19
[6]
  PBM binding z-score: 3.34
[7]
  PBM binding z-score: 0.822
[8]
  PBM binding z-score: 1.41

## TCTATTAGTTGAAGAGCAACCGACGAGTCCGTTT
[1]
  PBM binding z-score: -0.385
[2]
  PBM binding z-score: -0.11
[3]
  PBM binding z-score: -0.0161
[4]
  PBM binding z-score: 1.36
[5]
  PBM binding z-score: 0.301
[6]
  PBM binding z-score: -0.14
[7]
  PBM binding z-score: -0.463
[8]
  PBM binding z-score: 1.23

## CGTCCAAGGTCAGAGAGGTCAGTGAGTGCCGAGT
[1]
  PBM binding z-score: 5.29
[2]
  PBM binding z-score: 6.35
[3]
  PBM binding z-score: 7.09
[4]
  PBM binding z-score: 3.37
[5]
  PBM binding z-score: 5.51
[6]
  PBM binding z-score: 4.37
[7]
  PBM binding z-score: 3.07
[8]
  PBM binding z-score: 6.07

## TCAGACAGGTGAAGGTAACTTAGGTACGCAGTCG
[1]
  PBM binding z-score: 0.872
[2]
  PBM binding z-score: 0.797
[3]
  PBM binding z-score: 0.756
[4]
  PBM binding z-score: 1.19
[5]
  PBM binding z-score: 1.14
[6]
  PBM binding z-score: 1.86
[7]
  PBM binding z-score: 0.691
[8]
  PBM binding z-score: 0.508

## CCGGACAGGTGAAAGGTAACTCAGTCTGGTACGC
[1]
  PBM binding z-score: 0.991
[2]
  PBM binding z-score: 1.57
[3]
  PBM binding z-score: 0.863
[4]
  PBM binding z-score: -0.0224
[5]
  PBM binding z-score: 1.89
[6]
  PBM binding z-score: 0.766
[7]
  PBM binding z-score: 0.12
[8]
  PBM binding z-score: 0.0749

## GAGACTGGGGCATCAGCAGGTTACCATAACTTAA
[1]
  PBM binding z-score: 1.46
[2]
  PBM binding z-score: 0.941
[3]
  PBM binding z-score: 0.703
[4]
  PBM binding z-score: 0.142
[5]
  PBM binding z-score: 0.509
[6]
  PBM binding z-score: 1.3
[7]
  PBM binding z-score: 0.361
[8]
  PBM binding z-score: -0.0346

## ATATGTAGGTTGAGGGTCATTCAGGTTGGTTCGC
[1]
  PBM binding z-score: 3.23
[2]
  PBM binding z-score: 2.89
[3]
  PBM binding z-score: 2.15
[4]
  PBM binding z-score: 1.95
[5]
  PBM binding z-score: 3.62
[6]
  PBM binding z-score: 2.92
[7]
  PBM binding z-score: 1.68
[8]
  PBM binding z-score: 3.74

## GTTACAGGGTCAGCTAGAGGCCAGAGTATGGAAA
[1]
  PBM binding z-score: 3.54
[2]
  PBM binding z-score: 6.82
[3]
  PBM binding z-score: 5.21
[4]
  PBM binding z-score: 1.4
[5]
  PBM binding z-score: 4.47
[6]
  PBM binding z-score: 3.11
[7]
  PBM binding z-score: 0.599
[8]
  PBM binding z-score: 1.01
